Measured values reported in PubChem BioAssay (NCATS).
Results filed as inconclusive are left out. For some assays here: Results with a measured potency or affinity are listed apart. Active and inactive are the calls of the source.

Experiments:
[1] = Ebola virus entry assay, reporter ratio channel; AC50: Channel type: primary unless noted; outcome: Channel type: primary unless noted
[2] = qHTS assay for measurement of the activity of small molecule inhibitors on Zika virus induced Caspase-3 activity in human iPSC derived neural progenitor cells (hNPCs) (AID 1224857; active means well fitted curve in the direction sought with a large enough effect; an effect the other way counts as inactive or inconclusive; further: % of control where 0% means no effect; nearly all actives have a fitted effect of over 65% in size)
Method in brief: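 Pretreat hNPCs with compound 1 h; infect ZIKV 2 FFU/cell; 6 h 37 C, 5% CO2; Caspase-Glo 3/7, 30 min RT; luminescence; normalize to no-virus and virus-only wells.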

[3] = qHTS assay for measurement of the activity of small molecule inhibitors on Zika virus induced Caspase-3 activity in human astrocytoma cells (AID 1224859; active means well fitted curve in the direction sought with a large enough effect; an effect the other way counts as inactive or inconclusive;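 further: plate controls were ZIKV-infected untreated cells for no effect and uninfected cells for full effect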)
Method in brief: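 Human SNB-19 astrocytoma cells in RPMI 1640 with 10% FBS receive compound one hour ahead of Zika virus at 2 FFU/cell. After 6 h infection, caspase-3/7 activity is detected by Caspase-Glo luminescence.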

[4] = Ebola virus entry assay, blue channel (ratio component)
[5] = qHTS assay to identify small molecule inhibitors of chordoma cells - UCH-1 (AID 1259355; active means well fitted curve in the direction sought with a large enough effect; an effect the other way counts as inactive or inconclusive; further: on the % scale 0 is the no-effect control and ±100 the full control effect; nearly all actives have a fitted effect of over 55% in size)
Method in brief: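 Cells (800/well) were seeded and left overnight at 37 C, 5% CO2, then treated with drugs at 15 concentrations plus a combination mix of auranofin, camptothecin, doxorubicin, rubitecan and topotecan. Viability after 48hr was read by CellTiter-Glo luminescence.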

[6] = qHTS assay to identify small molecule inhibitors of chordoma cells - UCH-2 (AID 1259356; active means well fitted curve in the direction sought with a large enough effect; an effect the other way counts as inactive or inconclusive; further: series mostly up to about 46 µM; on the % scale 0 is the no-effect control and ±100 the full control effect)
[7] = Ebola virus entry reporter assay, green channel fluorescence
[8] = Ebola virus entry cell assay, ratio channel

Measured: activity, negative = inhibition

CCN(CC)C(=O)[C@@H]1C=C2c3cccc4[nH]cc(c34)C[C@H]2N(C)C1
inactive: [1] | [2] | [3]

CCC1(c2ccccc2)C(=O)N(COC)C(=O)N(COC)C1=O
inactive: [1] | [4] | [3] | [5]

O=C(Nc1ccc(Br)cc1)c1cc(Br)cc(Br)c1O
inactive: [1] | [4] | [5] | [6]

CO[C@@]1(NC(=O)C2SC(=C(C(N)=O)C(=O)O)S2)C(=O)N2C(C(=O)O)=C(CSc3nnnn3C)CS[C@@H]21 (stereo partly specified)
inactive: [7] | [8]

NC1=NC(=O)C(c2ccccc2)O1 (stereo unspecified)
inactive: [1] | [4] | [3] | [5]

CC(C)(C)NCC(O)c1ccccc1Cl (stereo unspecified)
inactive: [1] | [4] | [3] | [5] 11.9% [at 9.21 µM] | [6]

CN1C(=O)NC(=O)C(C)(C2=CCCCC2)C1=O (stereo unspecified)
inactive: [1] | [4] | [3] | [5]

NC(=O)CC[C@@H]1NC(=O)[C@H](Cc2ccccc2)NC(=O)[C@H](Cc2ccc(O)cc2)NC(=O)[C@@H](N)CSSC[C@@H](C(=O)N2CCC[C@H]2C(=O)N[C@@H](CCCN=C(N)N)C(=O)NCC(N)=O)NC(=O)[C@H](CC(N)=O)NC1=O
inactive: [7] | [8]

COP(=S)(OC)SCN1C(=O)c2ccccc2C1=O
inactive: [1] | [4] | [3] | [5]

CCOP(=S)(OCC)Oc1ccc2c(C)c(Cl)c(=O)oc2c1
inactive: [1] | [4] | [5]

CCC1(CC)C(=O)C=CNC1=O
inactive: [1] | [4] | [3] | [5]

C#CCC(Cc1cnc2nc(N)nc(N)c2n1)c1ccc(C(=O)N[C@@H](CCC(=O)O)C(=O)O)cc1 (stereo partly specified)
inactive: [7] | [8]
